Assay outcomes deposited in PubChem by National Center for Advancing Translational Sciences (NCATS).
A selection: hits, their analogues and other compounds. The true share with any hit is near 3.2%.
Tau FP inhib – tau fibrillization inhibition (FP). P10636. K18 P301L tau heparin fibrillization, Alexa594 FP, 6 h. Potency, µM (highest dose often 57.7 µM), for inactives: at the top dose activity, negative = inhibition, most hits filed as inhibitors. 280,000 tested, 0.39% active. AID 1468; further: nearly all actives have a fitted effect of over 55% in size
Target sequence (P10636 561-689 P618L limits assumed): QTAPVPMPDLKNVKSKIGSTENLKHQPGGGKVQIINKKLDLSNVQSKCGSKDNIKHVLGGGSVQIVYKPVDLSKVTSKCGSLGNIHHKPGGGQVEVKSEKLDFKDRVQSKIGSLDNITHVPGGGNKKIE
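Human K18 P301L fragment (15 uM unlabeled plus 0.24 uM Alexa 594-labeled) in 100 mM sodium acetate pH 7 with compound, aggregation induced by 20 uM heparin for 6 hr at 37 C. ThT (30 uM) added for 1 hr, then Alexa 594 FP read.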
TexasRed fluor – Texas Red fluorescence interference in TRb-SRC2 counter-screen | 280,000 tested, 0.29% active | TRb/SRC2 Texas Red total fluorescence interference | AID 1479 | Potency, µM (series often up to 106 µM), inactives show top-dose fluorescence change, negative = quenching; active means well fitted curve in either direction with a large enough effect; inconclusive means small, poorly fitted or top-dose-only effect
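Flags fluorescent or light-absorbing compounds by total fluorescence, S + 2P, at 555 nm excitation and 632 nm emission. Mixture: 20 nM Texas Red SRC2 peptide, 0.6 uM human TRb LBD, 1 uM T3, 5% DMSO; compound exposure 5 h at ambient temperature.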
GoLoco inh red – RGS12 GoLoco-Gai1 interaction inhibition; Potency, µM (top dose mostly 61.6 µM), for inactives: at the top dose activity, negative = inhibition, usual class: inhibitors; Gai1:RGS12 GoLoco peptide FP, rhodamine, 10 min; AID 880; 230,000 tested, 0.44% active; P63096; active means well fitted inhibition curve with a large enough effect, not every such curve was filed as active; inactive means no such curve, though single readings can be large or run the other way; further: nearly all actives have a fitted effect of over 30% in size
Target sequence (P63096 whole entry, looked up): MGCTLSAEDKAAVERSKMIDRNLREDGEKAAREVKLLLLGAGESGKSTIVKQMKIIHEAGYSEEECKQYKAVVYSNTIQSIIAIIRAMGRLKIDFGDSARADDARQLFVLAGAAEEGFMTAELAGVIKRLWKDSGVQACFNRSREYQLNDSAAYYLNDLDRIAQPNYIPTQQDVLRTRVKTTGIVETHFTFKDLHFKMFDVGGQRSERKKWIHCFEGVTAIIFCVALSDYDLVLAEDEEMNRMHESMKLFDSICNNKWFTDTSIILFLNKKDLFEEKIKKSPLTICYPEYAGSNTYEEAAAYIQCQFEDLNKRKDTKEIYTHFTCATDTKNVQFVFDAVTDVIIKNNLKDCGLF
Tau ThT inhib – tau fibrillization inhibition (ThT binding); P10636; recombinant tau K18 P301L, heparin-induced fibrillization, ThT fluorescence; Potency, µM (top dose mostly 57.4 µM), for the others: top-dose activity, negative = inhibition, usual class: inhibitors; 270,000 tested, 2.1% active; AID 1460; further: nearly all actives have a fitted effect of over 55% in size
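ThT emission at 510 nm, taken 1 hr after adding 30 uM dye, quantifies aggregates formed when 20 uM heparin acts on human tau K18 P301L for 6 hr at 37 C.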
Tau fluor cs – counter-screen for tau fibril formation inhibitors; tau K18 P301L Alexa594 fluorescence, heparin fibrillization; Potency, µM (highest dose often 57.7 µM), for the others: at the highest dose activity change, negative = decrease; 280,000 tested, 0.93% active; AID 1463; further: nearly all actives have a fitted effect of over 55% in size
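Human tau K18 P301L (15 uM unlabeled, 0.24 uM Alexa 594-labeled) in 100 mM sodium acetate pH 7 with 20 uM heparin, 6 hr at 37 C. ThT 30 uM added, 1 hr ambient; Alexa 594 FP and total fluorescence read at 555/632 nm.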
TRb SRC2 PPI – disrupts binding of human TR beta to SRC2. P10828. TRbeta-SRC2 peptide binding, fluorescence polarization; receptor liganded with 1 µM T3. Potency, µM (doses to about 106 µM), for the others: at the top dose activity change, negative = inhibition, most hits filed as inhibitors. 280,000 tested, 0.065% active. AID 1469;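 further: plate controls were bound peptide for no effect and peptide without receptor for full effect; nearly all actives have a fitted effect of over 50% in size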
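A fluorescence polarization screen tested compounds at multiple concentrations against complex formation between 0.6 uM TRb ligand-binding domain and 20 nM Texas Red SRC2 peptide, with 1 uM T3 present; readout after 5 hr.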
The depositor's hits bear a star; ? = inconclusive; nt = no result given; [ ] = dose if it differs, or a comment. Unless noted, the call rests on the fitted dose curve; in most records, active means well fitted curve in the direction sought with a large enough effect; inconclusive means small, poorly fitted or top-dose-only effect, or another doubt; inactive means no such curve, though single readings can be large; an effect the other way counts as inactive or inconclusive. Unless noted, on the % scale 0 is the no-effect control and ±100 the full control effect; potency means the concentration at half of the fitted maximal effect.

SMILES | Tau FP inhib | TexasRed fluor | GoLoco inh red | Tau ThT inhib | Tau fluor cs | TRb SRC2 PPI
CC1CCCC/C1=N\Nc1ccc(S(N)(=O)=O)cc1[N+](=O)[O-] (stereo unspecified) | 11% | -1%[53 µM] | 5% | 16µM* | -9% | -6%[53 µM]
CN(C)c1ccc(NC(=S)c2ccccn2)cc1 | 4% | 0% | -5% | 3.5µM* | ? | -4%
C=CCNc1nc2c3ccccc3n(C(C)=O)c2s1 | ? | 0% | -12% | 28µM* | ? | -3%
CCOC(=O)c1oc2ccccc2c1CSc1nnnn1-c1ccc(C)cc1 | -6% | -3% | -8% | -20% | ? | -14%
CCCN1C(=O)C2(c3ccccc31)c1c(oc3ccccc3c1=O)C(=O)N2CCO (stereo unspecified) | -12% | 32µM*[quencher] | nt | -18% | -22% | -12%[53 µM]
CN(C)c1ccc(/C=N/N2CCN(c3ccccn3)CC2)cc1 | 5% | -4% | -4% | 1.8µM* | -27% | -7%
COc1ccc2c(c1)O[C@H](c1ccc3c(c1)OCO3)[C@@H](OC(=O)NS(=O)(=O)c1ccc(C)cc1)C2=O | 11% | -4% | 0% | -4% | 2% | 5%
Cc1ccc(-c2ccc(/C=C3\C(=O)ON=C3c3ccccc3)o2)c([N+](=O)[O-])c1 | -12% | -5% | 14% | 16µM* | ? | -8%
CCOC(=O)/C=C/CCC/C=C/C(=O)c1ccccc1 | 14% | -1% | -7% | ? | 9% | 0%
CCCCc1nc2c(c3c1C[C@H](C)OC3)CN(C(=O)c1cccnc1)CC2 | -2%[11.6 µM] | -6%[11.2 µM] | -2%[14.2 µM] | 3%[11.5 µM] | -2%[11.6 µM] | 1%[11.2 µM]
Cc1[nH]c2ccccc2c1C1(O)C(=O)N(Cc2ccccc2)c2ccc(Br)cc21 (stereo unspecified) | 2% | -6% | nt | ? | 11µM*[quencher] | 9%
Cc1ccc2[nH]c3c(N4CCc5ccccc5C4)ncnc3c2c1 | ? | -1% | 3% | ? | 25µM*[quencher] | 4%
CCSc1nn(CC(=O)Nc2ccc(C(=O)OC)cc2)c(N)c1S(=O)(=O)c1ccc(C)cc1 | 25µM* | -2% | nt | -2% | ? | -2%
CCCOc1ccc(N2C(=O)CC(N(CCc3ccc(OC)c(OC)c3)C(=S)Nc3ccccc3)C2=O)cc1 (stereo unspecified) | 2% | 0.5µM*[quencher] | 2% | 3% | -3% | ?
Cc1cccc([N+](=O)[O-])c1C | nt | -2%[201 µM] | 2% | nt | nt | -4%[201 µM]
CCn1c(C)[n+](Cc2ccccc2)c2ccc(C(=O)OC)cc21 | 7% | -1% | 1.3µM* | -1% | 1% | 1%
c1ccc(-c2ccc(-c3ccccc3)cc2)cc1 | nt | 1%[201 µM] | nt | nt | nt | 5%[201 µM]
Cn1sc(=O)n(Cc2ccccc2)c1=O | nt | 2% | nt | nt | nt | 0%
COC(=O)c1c(NC(=O)CN2CCC3(O)CCCCC3C2c2ccccc2OC)sc(C)c1C (stereo unspecified) | 7% | 1% | 21% | 19% | 16% | 11%
COc1ccccc1NS(=O)(=O)c1cc(NC(=O)c2cccs2)ccc1N1CCCC1 | -4% | -1%[53 µM] | -8% | ? | ? | -4%[53 µM]
C=CCOC(=O)N[C@H](/C(C(=O)OC)=C(\C)NCc1ccccc1)c1ccc(Br)cc1 | -5% | -2% | -3% | -6% | -4% | 4%
Cc1ccc(C)c(N(C)S(=O)(=O)c2ccc3[nH]cc(C(=O)NC4CCCC4)c(=O)c3c2)c1 | 16µM* | 1% | nt | 5% | ? | -8%
COc1ccc(NC(=O)c2cc3c(Cl)nc4ccccc4c3s2)c(OC)c1 | 5% | 0% | 4% | -18% | -18% | -3%
COc1cccc(CNCCSc2nnnn2C)c1 | -1% | -7% | -17% | 5% | 6% | -3%
CC(C)C[C@H](NC(=O)[C@H](CCC(N)=O)NC(=O)[C@H](CCCCN)NC(=O)[C@H](CCC(N)=O)NC(=O)[C@@H](N)CCC(=O)O)C(=O)N[C@@H](CCC(N)=O)C(=O)O | -3% | -1% | 7% | -8% | -9% | 7%
SMILES | Tau FP inhib | TexasRed fluor | GoLoco inh red | Tau ThT inhib | Tau fluor cs | TRb SRC2 PPI
Cc1cccc(C2=NN(c3ccc(Br)cc3)[C@@H](C(=O)N3CCOC3=O)[C@@H]2c2ccc(F)cc2)c1 | -2% | -2% | 3% | -18% | ? | 1%
CC1(C)N=C(N)N=C(N)N1c1cccc(OCc2cccc([N+](=O)[O-])c2)c1 | nt | nt | 4%[14.2 µM] | nt | nt | nt
CCOc1cc(/C=C2\C(=O)N(Cc3ccco3)C(C)=C2C(=O)OC)ccc1O | ? | 1% | -29% | 28µM* | ? | -10%
O=C(Nc1ccccc1)Nc1ccc(Br)c(Cl)c1 | 14µM* | 3% | 0% | ? | ? | 2%
Cc1ccc(C)c(NC(=S)NCCSc2ccc(Cl)cc2)c1 | -9% | 1% | 13% | 1% | -24% | 5%
COC(=O)c1csc(C(=O)c2c[nH]c3ccccc23)n1 | ? | -25% | 10% | -10% | -25% | 4%
OC[C@@H]1[C@@H](c2ccccc2)C(c2ccccc2)=NN1c1ccccc1 | ? | -4% | 5%[88.7 µM] | ? | 13µM*[quencher] | 4%
COC(=O)C1=C(C(=O)OC)C(c2ccc(OC)c(OC)c2)c2sc(=O)[nH]c2S1 (stereo unspecified) | -9% | 1% | -19% | ? | -2% | 0%
COc1ccc2oc(=O)c(-c3csc(Nc4ccc(O)cc4)n3)cc2c1 | -15% | -4% | -6% | 2.2µM* | 3.2µM*[quencher] | -6%
NC(=S)n1[nH]c(-c2ccc([N+](=O)[O-])cc2)c(N=Nc2ccccc2[N+](=O)[O-])c1=O | -1% | -2% | 4% | ? | -26% | -5%
COc1ccc(Nc2cc(C(=O)NCCCN(C)Cc3ccccc3)c3ccccc3n2)cc1OC | ? | -3% | nt | ? | 28µM*[quencher] | 1%
COc1ccc(-c2[nH]c(-c3ccccc3)nc2SCC(=O)Nc2ccc3c(c2)OCCO3)cc1 | ? | -2% | nt | ? | 8.9µM*[quencher] | -2%
COc1ccc(-n2sc3c(c2=S)-c2cc(OC)ccc2NC3(C)C)cc1 | ? | -6% | 5% | ? | 7.9µM*[quencher] | -5%
COc1cccc(-c2nc(Oc3cccc(C)c3C)c3ccccc3n2)c1O | -1% | -2% | 1% | -3% | -10% | -11%
CCOC(=O)/C=C/C(=O)Nc1ccccc1-c1ccccc1NC(=O)/C=C/C(=O)OCC | ? | 0% | 5% | 20µM* | -11% | -3%
O=C(Nc1sc2c(c1C(=O)Nc1cccc(Cl)c1)CCCC2)c1cccs1 | ? | 3% | nt | 11µM* | -17% | -3%
COc1ccc(Cl)cc1NS(=O)(=O)c1ccc2[nH]c3c(c2c1)CCCC3 | 0% | 3% | nt | 1% | 8.9µM*[quencher] | 4%
NC(N)=NC(N)=Nc1ccccc1 (tested in a mixture with another compound) | nt | nt | -9%[14.2 µM] | nt | nt | nt
COc1ccc(Nc2cc(C(=O)NCCc3ccccc3)c3ccccc3n2)cc1OC | 3% | -1% | nt | -4% | ? | -7%
COc1ccc(C(=O)c2sc3nc(-c4ccccc4)ccc3c2N)cc1 | -18% | -2% | 2% | ? | 10µM*[quencher] | 7%
